Screening results: PubChem BioAssay, several laboratories
UBC13 inh – human UBC13 polyubiquitination inhibition; inhibition, % at 20 µM; UBC13 polyubiquitin chain formation, TR-FRET; 330,000 compounds, 0.47% hits; P61088; in the data active means inhibition above about 45%, passing the limit was not always enough
Neddyl block – cullin neddylation inhibition; P61081+Q13564; TR-FRET cullin neddylation, biochemical; calls only at 25 µM; 360,000 compounds, 0.58% hits; in the data active means inhibition above about 36%
Target sequence (P61081 whole entry, looked up): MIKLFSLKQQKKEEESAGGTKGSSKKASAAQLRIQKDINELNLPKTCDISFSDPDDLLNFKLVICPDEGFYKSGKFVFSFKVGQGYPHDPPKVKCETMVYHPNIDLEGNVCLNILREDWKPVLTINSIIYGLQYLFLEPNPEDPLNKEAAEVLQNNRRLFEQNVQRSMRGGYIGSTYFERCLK
Target sequence (Q13564 whole entry, looked up): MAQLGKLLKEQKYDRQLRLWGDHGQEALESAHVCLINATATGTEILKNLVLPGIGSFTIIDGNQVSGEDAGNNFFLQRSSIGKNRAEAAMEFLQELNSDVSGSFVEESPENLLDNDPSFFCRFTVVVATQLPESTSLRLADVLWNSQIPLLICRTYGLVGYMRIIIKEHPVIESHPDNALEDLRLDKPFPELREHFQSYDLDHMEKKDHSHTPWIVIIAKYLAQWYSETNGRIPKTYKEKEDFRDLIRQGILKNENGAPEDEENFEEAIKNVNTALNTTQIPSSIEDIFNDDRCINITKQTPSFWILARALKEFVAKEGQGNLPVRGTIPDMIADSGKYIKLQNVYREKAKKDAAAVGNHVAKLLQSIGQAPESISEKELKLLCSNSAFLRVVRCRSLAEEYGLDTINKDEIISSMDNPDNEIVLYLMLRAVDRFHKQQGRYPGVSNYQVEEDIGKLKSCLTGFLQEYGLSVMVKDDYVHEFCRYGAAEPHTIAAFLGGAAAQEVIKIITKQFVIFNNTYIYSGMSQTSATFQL
MBD2 DNA inh – MBD2-methylated oligo binding inhibition | Q9UBB5 | TR-FRET, MBD2 binding to methylated oligonucleotide | inhibition, % at 4.4 µM | 370,000 compounds, 0.31% hits; in the data active means inhibition above about 13%
UHRF1 MBD2 ctr – UHRF1 methyl-DNA binding inhibition | 370,000 compounds, 0.75% hits | UHRF1 binding to methylated oligo, TR-FRET | inhibition, % at 4.4 µM | AID 687016; in the data active means inhibition above about 21%;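 further: UHRF1 SRA domain binding a hemimethylated CpG hairpin DNA probe; 0% = median of test compound wells and 100% = reference inhibitor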
The depositor's hits bear a star; i = inactive; . = not tested or not shown; + = active, no number. Rows were chosen to be rich in hits. Some 1.8% of all compounds tested hit in one or more screens of this group.

SMILES	UBC13 inh	Neddyl block	MBD2 DNA inh	UHRF1 MBD2 ctr
NC(=O)COC(=O)Cc1coc2cc3c(cc12)CCC3	-5	i	-2	-1
C#CCOCCOCCOCCNc1nc(N2CCN(C(=O)[C@H](Cc3ccc(O)cc3)n3cc([C@@H](N)CC(C)C)nn3)CC2)nc(N2CCN(C(=O)[C@H](Cc3ccc(O)cc3)n3cc([C@@H](N)CC(C)C)nn3)CC2)n1	63*	.	.	.
O=C(O)C/C(=C\c1cc(Cl)c2c(c1)OCO2)c1nc2ccccc2s1	-3	i	-8	-1
CCOC(=O)C1=C(C)N(C)C(C)=C(C(=O)OCC)C1c1ccc(Cl)cc1	-9	i	6	26*
Cc1ccc(/C(N)=N/OC(=O)Cc2cccs2)cc1	2	i	-3	0
CC(C)(C)C(=O)NC1=NCCS1	-1	i	0	2
Cc1cccn2c(=O)c(/C=C(\C#N)S(=O)(=O)c3ccccc3)c(N3CCC(C(N)=O)CC3)nc12	-4	i	2	-2
CCc1ccc(-c2ccc3nnc(SCC(=O)NCC4CCCO4)n3n2)cc1 (centres undefined)	15	+	-1	0
COc1cccc(C(NC(C)=O)c2nc(-c3ccc4c(c3)OCO4)cs2)c1 (centres undefined)	.	i	0	-2
CCOC(=O)c1sc2nc(OCc3cccnc3)cc(C)c2c1N	.	.	25*	55*
O=CNCC(=O)NC1CCCCCC1	0	i	-3	24*
CSC1SCC2C(=O)N(C)C(C(C)C)C(=O)OCC(NC(=O)c3cnc4ccccc4n3)C(=O)NC(C)C(=O)N(C)C1C(=O)N(C)C(C(C)C)C(=O)OCC(NC(=O)c1cnc3ccccc3n1)C(=O)NC(C)C(=O)N2C (centres undefined)	.	i	95*	-35
CN(C)c1cccc(C(=O)OCc2cc(=O)oc3cc(O)ccc23)c1	6	.	8	24*
COc1ccc(NS(=O)(=O)c2cccc(C(=O)NCC3(N4CCCCC4)CCCCC3)c2)cc1	6	i	3	25*
C=CCn1c(SCc2nc3scc(-c4ccccc4)c3c(=O)[nH]2)nnc1-c1ccccc1F	-7	i	5	1
CC(C)C[C@@H](CNCC(=O)[C@H](Cc1c[nH]c2ccccc12)NC(=O)c1[nH]cnc1C(=O)N[C@@H](C)CN)NC(=O)c1nc[nH]c1C(=O)N[C@@H](CC(=O)O)C(=O)O	.	i	5	20
Cn1cc(C(=O)NCC(=O)Nc2ccccc2Br)cn1	-6	i	2	1
COC(=O)C1=NNC2C(=O)N(C3CCCCC3)C(=O)C12 (centres undefined)	-5	i	11	26*
C#CCOCCOCCOCCNc1nc(N2CCN(C(=O)CCCCCCCCCCNC(=O)[C@H](CCCCN)n3cc(CCO)nn3)CC2)nc(N2CCN(C(=O)CCCCCCCCCCNC(=O)[C@H](CCCCN)n3cc(C[C@@H](C)CC)nn3)CC2)n1	130*	.	.	.
COc1cc2c(c(OC)c1OC)-c1ccc(NC(=O)c3ccc(F)cc3)c(=O)cc1[C@@H](NC(C)=O)CC2	8	i	8	21*
COc1ccccc1COCC(O)CN(Cc1ccco1)Cc1ccccc1O (centres undefined)	12	i	1	25*
CCN(CC)CCN1C(=O)C(=O)/C(=C(/O)c2cnn(-c3ccccc3)c2C)C1c1ccc(C)o1 (centres undefined)	5	i	0	-4
Cc1cccc(C)c1-n1nnnc1C1(C)CCC(=O)N1c1ccc(N2CCOCC2)cc1 (centres undefined)	.	i	12	23*
Cc1cccc(Nc2ccc([N+](=O)[O-])cc2C(=O)O)c1	-35	i	5	23*
c1ccc(-n2cc(CN3CCCC(CN4CCCC4)C3)c(-c3ccc4c(c3)OCO4)n2)cc1 (centres undefined)	14	i	0	-4
SMILES	UBC13 inh	Neddyl block	MBD2 DNA inh	UHRF1 MBD2 ctr
Cc1ccc(Cn2cc(CN3CC(N4CCN(Cc5ccccc5F)CC4)CS3(=O)=O)nn2)cc1 (centres undefined)	.	i	1	10
Fc1ccc(-c2nnc3ccc(N4CCCC4)nn23)cc1	8	i	-3	-6
COC(=O)C1=C(C)NC(=O)CC1c1cccc(Cl)c1Cl (centres undefined)	0	i	-3	2
O=C(CCCCn1c(=O)c2ccccc2n(CC(=O)NC2CCCC2)c1=O)NC1CCCC1	8	i	2	2
Fc1ccccc1/C=C1\CCCC2=C1Nc1nnnn1C2c1ccccc1F (centres undefined)	0	i	1	-3
COc1ccc(Cn2c(N)c(C#N)c3nc4ccccc4nc32)cc1OC	2	+	-4	-6
CC(C)CNC(=S)N1CCC(NC(=O)c2ccco2)CC1	10	i	2	23*
CC(=O)c1cnc(-c2cccc(Cl)c2)s1	-6	i	5	37*
CCc1cc(-c2nnn(CCC3COCCO3)c2CC)ccc1-c1cn(CCc2c[nH]c3ccccc23)nn1 (centres undefined)	.	i	-5	0
O=C(O)C(Cc1c[nH]c2ccccc12)NS(=O)(=O)c1ccc2ccccc2c1 (centres undefined)	3	i	-2	0
CCOC(=O)c1c(-c2ccccc2)csc1N1C(=O)Nc2ccccc2N1O	-18	i	0	1
CN(C)CCNC(=O)c1cccc2nc3c(ccc4ccccc43)nc12	.	i	31*	-33
CN(CC(=O)NCc1ccc(F)cc1)Cc1cccc(Cl)c1	4	i	0	-2
O=C(Nc1ccc(N2CCN(C(=O)c3ccco3)CC2)cc1)c1ccc(Br)cc1	2	i	-1	70*
CCCN1CCC(NC(=S)Nc2ccc(S(N)(=O)=O)cc2)CC1	-3	i	6	0
CCc1ccc2[nH]c3nc(N/N=C/c4cccc(O)c4)nnc3c2c1	-23	i	-7	43*
N#C/C(=N/Nc1ccc(OC(F)(F)F)cc1)C(N)=S	-2	i	3	31*
O=c1ccc2cc3c4c(c2o1)CCCN4CCC3	6	+	-9	-12
COc1ccc(Br)cc1CNC(=O)C1CCN(c2nnc(N3CCCC3=O)s2)CC1	-2	i	2	2
CCC1=NN(C(=O)C(=O)NCCc2ccccc2)C(O)(C(F)(F)F)C1 (centres undefined)	2	i	-6	-3
CC(C)=CCOc1ccc2c(C)c(CC(=O)N3C[C@H]4C[C@@H](C3)c3cccc(=O)n3C4)c(=O)oc2c1C	10	.	0	35*
CCOC(=O)N1CCN(C(=O)c2ccc3c(c2)N(CC)CCS3)CC1	34	.	3	-2
Cc1[nH]c2ccccc2c1/C=N/NC(=O)c1cccc(F)c1	-12	i	-1	-1
COc1ccc(CNC(=O)C2CCN(c3nnc(N4CCCC4=O)s3)CC2)cc1	0	i	3	22*
COc1ccc(-c2ccc3nnc(SCC(=O)NCC4CCCO4)n3n2)cc1 (centres undefined)	8	+	2	1
SMILES	UBC13 inh	Neddyl block	MBD2 DNA inh	UHRF1 MBD2 ctr
CC(C)CCNCC(O)CON=C1c2ccccc2-c2ccccc21 (centres undefined)	25	i	-2	25*
CC(C)C(=O)NC(=S)Nc1sc2c(c1C(N)=O)CCCC2	2	i	6	50*
CCN1/C(=C/c2ccc3cc(C)ccc3[n+]2CC)Sc2cc(C)ccc21	.	i	-6	3
Cc1ccc(-c2nc(NC(=O)CSc3ccc4ccccc4n3)ns2)cc1	2	i	0	0
CC(=O)c1cccc(NC(=O)N2CCCC2C(=O)Nc2cccc(C)c2)c1 (centres undefined)	-7	i	9	21*
Cc1cc(=O)oc2cc(OCC(=O)N3CCOCC3)c(Cl)cc12	0	.	1	-1
Nc1ncnc2c1ncn2[C@@H]1O[C@H](COS(=O)(=O)O)[C@@H](O)[C@H]1O	7	+	-3	-1
O=C(Cn1cnc2ccccc2c1=O)Nc1ccc(-c2nnc3n2CCCCC3)cc1	-14	i	2	0
CC1CCN(S(=O)(=O)c2ccc3c(c2)N(CC(=O)NCc2cccnc2)C(=O)CS3)CC1	0	i	8	22*
